High-throughput results (PubChem BioAssay)
Hits are enriched below; roughly 12% of the tested compounds scored in any of these assays.
Cycloheximide cs – Cycloheximide Counterscreen for Small Molecule Inhibitors of Shiga Toxin | cell reporter, cycloheximide protein synthesis inhibition counterscreen | max response, % | 300,000 compounds, 12% hits; in the data active means max response mostly above about 13%, no sharp cut-off; inactive means mostly below about 14%; further: read at 38.3 µM for the half of the compounds with a filed dose
Shiga inhibitor – A qHTS for Small Molecule Inhibitors of Shiga Toxin; Vero cells, Shiga toxin protein synthesis inhibition reporter; 290,000 compounds, 9.2% hits; inhibition, % at 38.7 µM; in the data active means inhibition mostly above about 28%, no sharp cut-off; inactive means mostly below about 43%
Sm TGR block – qHTS Assay for the Inhibitors of Schistosoma Mansoni Peroxiredoxins; Potency, µM (series often up to 114 µM), usual class: inhibitors; 360,000 compounds, 3% hits; Schistosoma mansoni thioredoxin glutathione reductase (TGR), Q962Y6; purified TGR, DTNB reduction, TNB absorbance 405 nm; active means well fitted inhibition curve with a large enough effect; inconclusive means small, poorly fitted or top-dose-only effect; inactive means no such curve, though single readings can be large or run the other way; further: nearly all actives have a fitted effect of over 60% in size
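TGR 20 nM + NADPH 100 uM (dispensed conc.), cpd preinc 15 min RT; start with NADPH (500 uM addition) then DTNB (15 mM addition). Kinetic TNB absorbance, 405 nm filter. Four-parameter Hill fit across titration.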
FMDV inh – High Throughput Screening for Foot and Mouth Disease Virus Antivirals. FMDV antiviral cell-based qHTS. Potency, µM (top dose mostly 57.9 µM), usual class: inhibitors. 410,000 compounds, 1.2% hits; calls by dose curve; tested in HEK293T cells; further: read-out not given here; nearly all actives have a fitted effect of over 45% in size
Numbers stand for hits; i = inactive; ? = inconclusive; nt = not tested or not shown; + = active, no number; [ ] = another dose, or the depositor's remark.

SMILES	Cycloheximide cs	Shiga inhibitor	Sm TGR block	FMDV inh
COc1ccc(-c2c(-c3cc(OC)cc(OC)c3)n(C)c3ccc(Br)cc23)cc1	nt	nt	i	i
O=C(CSc1cccc[n+]1[O-])Nc1cccc(Oc2ccccc2)c1	21	i	i	i
CCCCN(CCCC)CCCOC(=O)c1ccc(N)cc1	i	i	i	i
Cc1ccc(C)c(NC(=O)c2ccc3ccccc3n2)c1	30	i	i	i
COc1cccc(CNC(=O)C2CCN(C(=O)N3CCOc4ccc(Cl)cc43)CC2)c1OC	nt	nt	i	i
Cc1cccc(Nc2nc(-c3ccc4c(c3)OCCO4)cs2)c1	44	120	i	i
CCC(Sc1nc2cc3c(cc2c(=O)n1CCCC(=O)NCc1ccc2c(c1)OCO2)OCO3)C(=O)NCCCOC (configuration not stated)	nt	nt	i	i
Cc1cc(OCc2cc(C(=O)N3CCN(CC4CC4)CC3)no2)cc(C)c1Cl	i	i	i	i
Cc1ccc2oc(C(=O)NCC(c3ccco3)N3CCCC3)c(C)c2c1 (configuration not stated)	20	i	i	i
CN(C)C1(CNC(=O)COc2ccc(C(C)(C)C)cc2)CCCCC1	nt	nt	i	i
CCC(=O)Nc1ccc(-c2nc3ccccc3c(=O)o2)cc1	28.1	79.5	i	i
COc1ccccc1NC(=O)c1csc2c1CCC(C)C2 (configuration not stated)	51	67	50µM	i
NC(=O)c1c(NC(=S)Nc2ccccc2)sc2c1CCCC2	i	i	i	i
Cn1ncc(Br)c1C(=O)N/N=C/c1ccc(OS(=O)(=O)c2ccccc2)cc1	i	i	i	i
CCOc1ccc(NC(=O)c2cnccn2)cc1	18	18	89µM	i
CC(=O)N[C@@H](C(=O)O)C(C)(C)SN=O	nt	nt	nt	i
Cc1cc(NS(=O)(=O)c2ccc(NC(=S)NC(=O)c3ccncc3)cc2)no1	i	i	?	i
Cc1cc(NC(=O)CSc2ncc(C(=O)Nc3ccc(F)cc3)c(=O)n2C)no1	nt	nt	i	i
Cc1ccc2[nH]c(CSc3nnc(NC(=O)COc4ccccc4C)s3)cc(=O)c2c1	nt	nt	i	i
Cc1ccc(NC(=O)CCC(=O)c2cccs2)cc1	16	i	i	i
CCOc1ccc(Nc2nc(-c3sc(N)nc3C)cs2)cc1	14	i	i	i
CC(C)(C)c1ccc(C(=O)NC(=S)NCc2cccnc2)cc1	45	+	?	i
Cc1ccc(OCc2nnc(SCC(=O)c3cccs3)n2-c2ccccc2)cc1C	31	73	i	i
CC(NC(=O)c1cccc(OC2CCN(C3CCN(C)CC3)CC2)c1)c1ccccc1 (configuration not stated)	i	i	14µM	i
COc1cc2c(cc1OC)C1O[C@](c3ccsc3)(C2)Oc2cc(C)n(Cc3ccccc3)c(=O)c21	i	i	?	nt
SMILES	Cycloheximide cs	Shiga inhibitor	Sm TGR block	FMDV inh
CC(=O)Nc1cc(C)c2nc(NC(C)=O)sc2c1	30	60	i	i
CCOc1ccc(CCNC(=O)c2ccc(-c3nc(COc4ccc(C)cc4)c(C)o3)cc2)cc1	nt	nt	i	i
O=C(COc1ccc2cc(Br)ccc2c1Br)N1CCOCC1	29	30	i	i
O=C(CSc1nccn1Cc1ccc(F)cc1)NCc1ccc(F)cc1	nt	nt	i	i
COc1cccc(S(=O)(=O)c2nc(C)c3c(n2)CCC3)c1	i	i	nt	13µM
COc1ccc(NC(=O)C2Cc3c(-c4ccccc4)ccnc3O2)cc1OC (configuration not stated)	nt	nt	nt	35µM
Cc1ccc(C(=O)COC(=O)Cc2ccccc2)cc1	46	77	i	i
CCc1ccccc1NC(=O)Cn1nc(-c2cc(C)ccc2C)c2c(c1=O)CCCC2	nt	nt	i	i
COc1ccc(NCc2cc3cc4c(cc3n(CC(=O)Nc3ccc(C)c(C)c3)c2=O)OCO4)cc1	nt	nt	i	i
COc1ccc(-c2c3c(=O)n(C)c(=O)n(C)c3c3n2-c2ccccc2NC3c2ccco2)cc1 (configuration not stated)	nt	nt	i	?
CCN(CC)c1ccc(C(=O)NNC(=O)CCNC(=O)c2ccccc2)cc1	nt	nt	i	i
COc1ccc(CNC(=O)COC(=O)c2cccs2)cc1	27	47	i	i
Cc1ccc(NC(=O)Nc2ccc3c(c2)nc(C)n3C)cc1	33.1	53.8	i	i
O=C1C=C(O)c2ccccc2C1=O	nt	nt	nt	i
CCCC(=O)NC(=S)Nc1cccc(C(C)=O)c1	i	i	i	i
Cc1ccc2nc(SCc3nc4ccccc4c(=O)[nH]3)[nH]c2c1	27.3	68.8	i	i
CCOc1cccc(C(=O)Nc2ccc3[nH]ncc3c2)c1	36	22	i	?
Cc1cc(NC(=O)CSCc2ccccc2)no1	i	i	i	i
CC(C)CN1C(=O)c2ccc(C(=O)Nc3ccccc3C(=O)O)cc2C1=O	55	71	i	i
